These results are taken from the supplement of paper PMC11006884.

About 6,500 targets were measured; listed, in parts, are those with a hit and a random draw of the rest. About 2% of all pairs of compound and target were hits.

Sequence of UniProt Q9BV68 (Q9BV68 whole entry, looked up): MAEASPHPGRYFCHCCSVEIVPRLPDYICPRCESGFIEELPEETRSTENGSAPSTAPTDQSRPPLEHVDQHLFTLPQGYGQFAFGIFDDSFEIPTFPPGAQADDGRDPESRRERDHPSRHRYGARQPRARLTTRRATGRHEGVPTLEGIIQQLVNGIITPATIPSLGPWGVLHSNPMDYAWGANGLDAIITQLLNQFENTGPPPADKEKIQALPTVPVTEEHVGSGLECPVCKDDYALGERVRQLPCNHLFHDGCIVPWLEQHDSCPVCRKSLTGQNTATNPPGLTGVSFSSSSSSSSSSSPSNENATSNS
Sequence of UniProt Q9Y2L1 (Q9Y2L1 whole entry, looked up): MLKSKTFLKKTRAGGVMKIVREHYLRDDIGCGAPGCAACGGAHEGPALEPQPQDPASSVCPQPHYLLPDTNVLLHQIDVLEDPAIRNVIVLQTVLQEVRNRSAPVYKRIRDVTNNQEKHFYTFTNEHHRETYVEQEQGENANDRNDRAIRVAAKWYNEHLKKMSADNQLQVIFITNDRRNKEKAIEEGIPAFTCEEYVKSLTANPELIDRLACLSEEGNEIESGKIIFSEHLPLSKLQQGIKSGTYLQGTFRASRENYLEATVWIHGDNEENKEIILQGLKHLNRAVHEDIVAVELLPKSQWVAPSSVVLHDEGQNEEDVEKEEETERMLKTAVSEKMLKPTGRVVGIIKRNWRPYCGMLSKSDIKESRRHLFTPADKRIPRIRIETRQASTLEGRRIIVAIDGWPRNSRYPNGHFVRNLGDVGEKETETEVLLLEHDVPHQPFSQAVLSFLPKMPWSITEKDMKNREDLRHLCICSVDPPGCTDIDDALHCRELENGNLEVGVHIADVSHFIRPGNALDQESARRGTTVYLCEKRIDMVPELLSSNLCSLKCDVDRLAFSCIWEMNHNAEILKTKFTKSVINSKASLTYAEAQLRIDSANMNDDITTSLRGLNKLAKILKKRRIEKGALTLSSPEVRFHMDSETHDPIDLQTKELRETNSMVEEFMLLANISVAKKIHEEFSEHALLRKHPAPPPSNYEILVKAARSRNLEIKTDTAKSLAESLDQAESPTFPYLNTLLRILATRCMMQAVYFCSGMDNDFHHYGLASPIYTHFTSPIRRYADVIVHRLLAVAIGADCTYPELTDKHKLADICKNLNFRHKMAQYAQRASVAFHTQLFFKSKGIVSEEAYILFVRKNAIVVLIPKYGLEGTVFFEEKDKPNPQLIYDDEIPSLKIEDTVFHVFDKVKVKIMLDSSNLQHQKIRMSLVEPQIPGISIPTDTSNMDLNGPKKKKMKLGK
Sequence of UniProt Q9BYW2 (Q9BYW2 whole entry, looked up): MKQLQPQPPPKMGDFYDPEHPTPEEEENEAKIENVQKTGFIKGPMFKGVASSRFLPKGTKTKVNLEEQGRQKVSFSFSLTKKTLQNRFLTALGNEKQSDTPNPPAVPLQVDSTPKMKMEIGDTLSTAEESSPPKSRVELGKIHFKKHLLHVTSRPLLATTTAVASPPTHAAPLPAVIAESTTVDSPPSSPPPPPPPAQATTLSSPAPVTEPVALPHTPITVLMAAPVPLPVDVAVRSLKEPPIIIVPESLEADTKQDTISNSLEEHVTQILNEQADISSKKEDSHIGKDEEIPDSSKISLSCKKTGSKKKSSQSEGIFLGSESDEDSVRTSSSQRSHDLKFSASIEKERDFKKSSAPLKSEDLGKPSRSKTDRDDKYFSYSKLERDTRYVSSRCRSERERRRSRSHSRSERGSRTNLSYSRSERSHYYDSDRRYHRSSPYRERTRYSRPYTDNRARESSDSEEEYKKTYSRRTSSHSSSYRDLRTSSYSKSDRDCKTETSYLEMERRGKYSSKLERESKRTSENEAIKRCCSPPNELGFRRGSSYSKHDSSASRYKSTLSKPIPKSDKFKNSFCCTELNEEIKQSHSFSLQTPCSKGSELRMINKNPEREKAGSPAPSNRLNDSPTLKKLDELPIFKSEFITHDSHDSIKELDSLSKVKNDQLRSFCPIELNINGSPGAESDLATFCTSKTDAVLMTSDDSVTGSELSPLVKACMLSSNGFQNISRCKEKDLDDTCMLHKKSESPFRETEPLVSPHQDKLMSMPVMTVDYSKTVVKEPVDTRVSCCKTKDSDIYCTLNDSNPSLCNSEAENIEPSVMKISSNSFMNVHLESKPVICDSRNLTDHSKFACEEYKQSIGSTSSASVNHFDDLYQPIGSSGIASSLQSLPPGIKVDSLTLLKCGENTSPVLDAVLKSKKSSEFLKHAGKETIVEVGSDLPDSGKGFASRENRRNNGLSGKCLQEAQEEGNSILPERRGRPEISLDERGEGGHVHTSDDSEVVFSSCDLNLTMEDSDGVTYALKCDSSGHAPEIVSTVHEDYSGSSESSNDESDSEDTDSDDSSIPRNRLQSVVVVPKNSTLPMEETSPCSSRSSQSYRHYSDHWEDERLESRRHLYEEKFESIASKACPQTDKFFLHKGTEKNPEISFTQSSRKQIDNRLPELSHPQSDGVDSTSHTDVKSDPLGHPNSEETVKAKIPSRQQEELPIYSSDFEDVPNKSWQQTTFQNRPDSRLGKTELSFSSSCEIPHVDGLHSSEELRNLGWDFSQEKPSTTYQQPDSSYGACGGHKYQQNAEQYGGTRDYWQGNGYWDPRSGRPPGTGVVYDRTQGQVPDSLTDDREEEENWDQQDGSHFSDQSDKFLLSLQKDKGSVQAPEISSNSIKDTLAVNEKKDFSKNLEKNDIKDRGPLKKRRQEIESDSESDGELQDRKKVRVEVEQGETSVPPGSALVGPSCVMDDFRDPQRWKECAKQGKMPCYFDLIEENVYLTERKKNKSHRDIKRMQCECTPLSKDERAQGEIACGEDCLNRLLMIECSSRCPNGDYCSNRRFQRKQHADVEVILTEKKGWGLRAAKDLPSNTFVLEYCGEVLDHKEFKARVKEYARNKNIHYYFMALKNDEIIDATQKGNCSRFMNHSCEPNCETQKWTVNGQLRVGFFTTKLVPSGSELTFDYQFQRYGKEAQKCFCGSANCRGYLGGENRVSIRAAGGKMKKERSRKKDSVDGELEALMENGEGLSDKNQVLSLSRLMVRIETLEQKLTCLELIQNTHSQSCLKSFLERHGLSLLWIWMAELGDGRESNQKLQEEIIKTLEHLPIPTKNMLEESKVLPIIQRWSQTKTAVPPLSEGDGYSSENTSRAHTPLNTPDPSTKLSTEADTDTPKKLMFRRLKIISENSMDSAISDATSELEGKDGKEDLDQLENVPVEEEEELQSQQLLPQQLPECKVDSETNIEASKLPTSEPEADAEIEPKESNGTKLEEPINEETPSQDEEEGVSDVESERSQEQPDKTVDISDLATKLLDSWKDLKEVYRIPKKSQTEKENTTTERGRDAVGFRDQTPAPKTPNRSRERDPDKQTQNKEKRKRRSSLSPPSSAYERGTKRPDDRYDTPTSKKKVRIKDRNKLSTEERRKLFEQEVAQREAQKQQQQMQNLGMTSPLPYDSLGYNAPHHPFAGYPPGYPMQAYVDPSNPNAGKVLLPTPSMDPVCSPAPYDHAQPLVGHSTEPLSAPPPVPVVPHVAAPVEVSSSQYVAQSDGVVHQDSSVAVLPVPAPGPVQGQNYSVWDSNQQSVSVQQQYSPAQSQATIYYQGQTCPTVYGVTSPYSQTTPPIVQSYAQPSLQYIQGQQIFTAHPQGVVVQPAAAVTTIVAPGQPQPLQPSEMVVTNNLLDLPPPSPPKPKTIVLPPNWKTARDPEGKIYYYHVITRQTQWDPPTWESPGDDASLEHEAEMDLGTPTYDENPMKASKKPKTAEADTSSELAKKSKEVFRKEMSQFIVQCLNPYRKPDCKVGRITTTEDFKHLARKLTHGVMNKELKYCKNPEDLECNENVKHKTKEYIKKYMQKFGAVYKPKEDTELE
Sequence of UniProt Q9NRP0 (Q9NRP0 whole entry): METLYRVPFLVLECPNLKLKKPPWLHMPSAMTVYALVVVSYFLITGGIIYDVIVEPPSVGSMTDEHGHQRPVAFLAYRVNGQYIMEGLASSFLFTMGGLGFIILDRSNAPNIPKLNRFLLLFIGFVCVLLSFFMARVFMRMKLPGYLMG
Sequence of UniProt Q9H694 (Q9H694 whole entry): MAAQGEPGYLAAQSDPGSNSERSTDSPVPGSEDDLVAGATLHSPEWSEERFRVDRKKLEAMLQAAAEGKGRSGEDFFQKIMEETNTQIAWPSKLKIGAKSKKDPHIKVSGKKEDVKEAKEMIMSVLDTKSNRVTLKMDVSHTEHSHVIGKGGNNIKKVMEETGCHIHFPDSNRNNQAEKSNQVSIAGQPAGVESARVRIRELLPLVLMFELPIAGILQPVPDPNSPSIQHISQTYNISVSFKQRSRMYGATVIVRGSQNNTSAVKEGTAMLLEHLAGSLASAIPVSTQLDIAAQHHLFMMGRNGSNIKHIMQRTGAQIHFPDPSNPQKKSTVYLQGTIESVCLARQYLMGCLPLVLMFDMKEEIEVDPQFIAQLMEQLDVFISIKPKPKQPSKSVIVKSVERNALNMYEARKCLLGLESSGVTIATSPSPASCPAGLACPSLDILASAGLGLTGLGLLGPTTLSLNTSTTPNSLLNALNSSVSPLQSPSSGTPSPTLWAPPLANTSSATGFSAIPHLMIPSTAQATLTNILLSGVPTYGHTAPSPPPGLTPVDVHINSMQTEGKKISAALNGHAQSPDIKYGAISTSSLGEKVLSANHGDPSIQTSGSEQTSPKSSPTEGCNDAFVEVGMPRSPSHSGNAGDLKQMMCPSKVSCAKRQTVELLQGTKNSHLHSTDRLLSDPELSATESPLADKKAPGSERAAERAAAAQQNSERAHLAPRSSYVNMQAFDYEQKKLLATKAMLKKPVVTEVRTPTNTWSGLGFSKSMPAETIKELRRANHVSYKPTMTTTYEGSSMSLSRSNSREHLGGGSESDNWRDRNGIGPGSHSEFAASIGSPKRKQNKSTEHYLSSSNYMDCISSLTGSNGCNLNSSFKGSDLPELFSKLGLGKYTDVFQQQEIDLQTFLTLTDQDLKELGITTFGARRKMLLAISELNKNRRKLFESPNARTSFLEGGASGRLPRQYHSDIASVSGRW

Compound in this assay: COC(=O)C#Cc1ccccc1 [methyl 3-phenylpropiolate]
The assay is described as follows: log2 ratio of iodoacetamide-alkyne labeling of the cysteine site, DMSO over compound (competition); higher = stronger covalent engagement of the cysteine by the compound, active = 1 or more. The following applies: 500 µM; treatment time 1 h; system: HEK293T cell lysate. An outline of the steps: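 Reporter intensities give each cysteine's log2 competition ratio as the mean of control channels over the mean of compound channels. The samples were HEK293T lysate (2 mg/mL) given vehicle or electrophile (500 µM, 1 h, ambient temperature), then iodoacetamide alkyne (1 h), followed by click coupling to sCIP-TMT reagents, pooling, trypsin digestion overnight at 37 °C, streptavidin enrichment, acid elution, Orbitrap Eclipse LC-MS/MS with FAIMS and FragPipe quantification. Duplicate channels and three replicates were run, and cysteines quantified in only one replicate were discarded.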
Turning to SPATA5L1 C78 (UniProt Q9BVQ7), the “log2 ratio of iodoacetamide-alkyne labeling” value (“log2 ratio” for short) is 0.204 (inactive).
Regarding DAXX C338 (UniProt Q9UER7), the “log2 ratio” value was 0.306 (inactive).
As to BICC1 C621 (UniProt Q9H694), the “log2 ratio” value was 0.525 (inactive).
In the case of TLN1 C2243 (UniProt Q9Y490), the “log2 ratio” value is 0.0807 (inactive).
As to RNF126 C15 (UniProt Q9BV68), the “log2 ratio” value was 0.119 (inactive).
For DDA1 C25 (UniProt Q9BW61) the value was 0.36 (inactive).
Take KIDINS220 C867 (UniProt Q9ULH0): the “log2 ratio” value is 0.436 (inactive).
On to MBNL1 C27 (UniProt Q9NR56), for which the “log2 ratio” value is 0.203 (inactive).
For UniProt Q9NSY1_C912 the value was 0.827 (inactive).
UniProt Q9UBD5_C158: the “log2 ratio” value was 1.13 (active).
For PUS7L C142 (UniProt Q9H0K6) the value was -0.0378 (inactive); for SETD2 C958 (UniProt Q9BYW2), 1.02 (active).
For MDN1 C43 (UniProt Q9NU22) the value was 1.32 (active); for UniProt Q9NRP4_C80, 0.483 (inactive).
As for TELO2 C367 (UniProt Q9Y4R8), the “log2 ratio” value was 0.0485 (inactive).
As to UniProt Q9Y3U8_C48, the “log2 ratio” value is 0.297 (inactive).
For ANKFY1 C460 (UniProt Q9P2R3) the value was 1.44 (active).
DIS3 C213 (UniProt Q9Y2L1): the “log2 ratio” value is 0.313 (inactive).
For MYO6 C1236 (UniProt Q9UM54) the value was 0.0604 (inactive).
For ASF1B C178 (UniProt Q9NVP2) the value was 1.22 (active); for OSTC C14 (UniProt Q9NRP0), 0.193 (inactive).
For UniProt Q9NUQ3_C127 the value was 0.926 (inactive); for SLC4A1AP C730 (UniProt Q9BWU0), 1.48 (active).
